According to PubChem BioAssay (EPA / NIEHS):
Values joined by “and” are separate entries in the source; they are usually repeats but may differ in a detail not shown here. Equal entries are not always repeated. The source holds several records for some structures; these can differ, active in one and inactive in another. Active and inactive are the calls of the source. How the source made its calls: active means hit-call score of the fitted dose curve at least 0.9, where 1 is the maximum; inactive means score below 0.9.

Assays:
[1] = read-out: Interferon-gamma inducible Protein 10 (IP10), CXCL10 (gene 3627); experiment: BSK_hDFCGF_IP10: BioMAP Diversity Plus: hDFCGF Assay for Interferon-gamma inducible Protein 10 (IP10) Biomarker Activity (AID 2283053); conditions: primary human foreskin fibroblasts; actives raise or lower the signal
Method in brief: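 IP-10 levels, quantified by ELISA, are taken from human foreskin fibroblast cultures 24 h after chemical treatment, with DMSO serving as negative control and baseline for bidirectional analysis.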

[2] = read-out: Urokinase-type plasminogen activator receptor (uPAR), PLAUR (gene 5329); experiment: BSK_CASM3C_uPAR: BioMAP Diversity Plus: CASM3C Assay for Urokinase-type plasminogen activator receptor (uPAR) Biomarker Activity (AID 2283054); conditions: primary human coronary artery smooth muscle cells; actives raise or lower the signal;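 further: cell-surface uPAR protein level quantified by ELISA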
[3] = read-out: Vascular cell adhesion molecule 1 (VCAM1), VCAM1 (gene 7412); experiment: BSK_CASM3C_VCAM1: BioMAP Diversity Plus: CASM3C Assay for Vascular cell adhesion molecule 1 (VCAM1) Biomarker Activity (AID 2283055); conditions: primary human coronary artery smooth muscle cells; actives raise or lower the signal;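 further: VCAM-1 protein level quantified by ELISA on the cells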
[4] = read-out: Collagen III, COL3A1 (gene 1281); experiment: BSK_hDFCGF_CollagenIII: BioMAP Diversity Plus: hDFCGF Assay for Collagen III Biomarker Activity (AID 2283056); conditions: primary human foreskin fibroblasts; actives raise or lower the signal
Method in brief: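 Response relative to DMSO, fitted in both directions, reflects ELISA-measured collagen III in human primary skin fibroblasts 24 h after compound addition.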

[5] = read-out: Epidermal growth factor receptor (EGFR), EGFR (gene 1956); experiment: BSK_hDFCGF_EGFR: BioMAP Diversity Plus: hDFCGF Assay for Epidermal growth factor receptor (EGFR) Biomarker Activity (AID 2283057); conditions: primary human foreskin fibroblasts; actives raise or lower the signal
Method in brief: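 Measured by ELISA: EGFR levels on primary human foreskin fibroblasts 24 h after chemical treatment, analysed relative to DMSO with bidirectional fitting.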

[6] = read-out: Interleukin-8 (IL8), CXCL8 (gene 3576); experiment: BSK_hDFCGF_IL8: BioMAP Diversity Plus: hDFCGF Assay for Interleukin-8 (IL8) Biomarker Activity (AID 2283058); conditions: primary human foreskin fibroblasts; actives raise or lower the signal
Method in brief: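 Fibroblast monolayers (human foreskin, hDFCGF) received test chemical for 24 h before ELISA detection of IL-8; either increases or decreases relative to DMSO count as activity.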

[7] = BSK_hDFCGF_Proliferation: Cell Proliferation Assessment in the BioMAP Diversity Plus: hDFCGF Assay (AID 2283059); conditions: primary human foreskin fibroblasts;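 further: curves fitted for both rise and fall of signal versus DMSO baseline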
Method in brief: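 Primary human foreskin fibroblasts, sub-confluent; […]; 10% TCA fix, 0.1% SRB stain, A560 total protein. Gain/loss fitted bidirectionally vs DMSO control.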

[8] = read-out: Macrophage colony-stimulating factor (MCSF), CSF1 (gene 1435); experiment: BSK_hDFCGF_MCSF: BioMAP Diversity Plus: hDFCGF Assay for Macrophage colony-stimulating factor (MCSF) Biomarker Activity (AID 2283060); conditions: primary human foreskin fibroblasts; actives raise or lower the signal
Method in brief: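 fibroblasts (human foreskin, primary), 24 h post-dose; M-CSF by ELISA; bidirectional fit, DMSO = baseline.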

[9] = BSK_hDFCGF_SRB: Viability Assessment in the BioMAP Diversity Plus: hDFCGF Assay (AID 2283061); conditions: primary human foreskin fibroblasts;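 further: cells exposed to compound for 24 h before the read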
Method in brief: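 SRB-based viability read on primary human skin fibroblasts at 24 h: TCA fixation, 0.1% dye, 560 nm. Gain or loss of signal is fitted against the DMSO negative control.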

[10] = read-out: TIMP metallopeptidase inhibitor 1 (TIMP1), TIMP1 (gene 7076); experiment: BSK_hDFCGF_TIMP1: BioMAP Diversity Plus: hDFCGF Assay for TIMP metallopeptidase inhibitor 1 (TIMP1) Biomarker Activity (AID 2283062); conditions: primary human foreskin fibroblasts; actives raise or lower the signal
Method in brief: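 Bidirectional curve fitting against DMSO baseline yielded this endpoint, based on ELISA detection of TIMP-1 in primary human foreskin fibroblasts exposed to compound for 24 h.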

[11] = read-out: Monokine induced gamma interferon (MIG), CXCL9 (gene 4283); experiment: BSK_hDFCGF_MIG: BioMAP Diversity Plus: hDFCGF Assay for Monokine induced gamma interferon (MIG) Biomarker Activity (AID 2283063); conditions: primary human foreskin fibroblasts; actives raise or lower the signal
Method in brief: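 Endpoint derived by bidirectional fitting relative to DMSO; MIG quantified via ELISA in primary human foreskin fibroblasts harvested 24 h after dosing.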

[12] = read-out: Matrix Metallopeptidase 1 (MMP1), MMP1 (gene 4312); experiment: BSK_hDFCGF_MMP1: BioMAP Diversity Plus: hDFCGF Assay for Matrix Metallopeptidase 1 (MMP1) Biomarker Activity (AID 2283064); conditions: primary human foreskin fibroblasts; actives raise or lower the signal
Method in brief: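 hDFCGF primary fibroblasts (human foreskin); chemical added; 24 h; MMP1 by ELISA; bidirectional fit vs DMSO.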

[13] = read-out: Vascular cell adhesion molecule 1 (VCAM1), VCAM1 (gene 7412); experiment: BSK_hDFCGF_VCAM1: BioMAP Diversity Plus: hDFCGF Assay for Vascular cell adhesion molecule 1 (VCAM1) Biomarker Activity (AID 2283065); conditions: primary human foreskin fibroblasts; actives raise or lower the signal;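 on AC50: VCAM-1 protein level quantified by ELISA after 24 h chemical exposure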
Method in brief: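 Measured after 24 h chemical treatment of primary human skin fibroblasts, VCAM-1 was detected by ELISA and concentration-response analysed in both directions versus DMSO vehicle.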

[14] = read-out: Plasminogen activator inhibitor-1 (PAI1), SERPINE1 (gene 5054); experiment: BSK_hDFCGF_PAI1: BioMAP Diversity Plus: hDFCGF Assay for Plasminogen activator inhibitor-1 (PAI1) Biomarker Activity (AID 2283066); conditions: primary human foreskin fibroblasts; actives raise or lower the signal
Method in brief: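 PAI-1 levels, determined by ELISA, served as the endpoint in human foreskin fibroblast cultures exposed to compound for 24 h, with DMSO as baseline.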

[15] = read-out: Intercellular Adhesion Molecule 1 (ICAM1), ICAM1 (gene 3383); experiment: BSK_KF3CT_ICAM1: BioMAP Diversity Plus: KF3CT Assay for Intercellular Adhesion Molecule 1 (ICAM1) Biomarker Activity (AID 2283067); conditions: primary human keratinocytes with fibroblasts; actives raise or lower the signal
Method in brief: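 Bidirectional curve fitting against a DMSO baseline was applied to ICAM-1 ELISA signal from primary human skin co-cultures harvested 24 h after treatment, with SRB staining of parallel wells for overt cytotoxicity.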

[16] = read-out: Interferon-gamma inducible Protein 10 (IP10), CXCL10 (gene 3627); experiment: BSK_KF3CT_IP10: BioMAP Diversity Plus: KF3CT Assay for Interferon-gamma inducible Protein 10 (IP10) Biomarker Activity (AID 2283068); conditions: primary human keratinocytes with fibroblasts; actives raise or lower the signal
Method in brief: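 In a primary skin co-culture of keratinocytes and fibroblasts, IP-10 is quantified by ELISA at 24 h after dosing. SRB staining of parallel wells monitors overt toxicity. Curves are fitted both directions against DMSO.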

[17] = BSK_KF3CT_SRB: Viability Assessment in the BioMAP Diversity Plus: KF3CT Assay (AID 2283069); conditions: primary human keratinocytes with fibroblasts;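 further: total protein by sulforhodamine B staining as a cytotoxicity measure; fitted for both signal gain and loss against DMSO baseline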
Method in brief: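 Keratinocytes co-cultured with foreskin fibroblasts (human primary); chemical added, 24 h; fix 10% TCA, stain 0.1% SRB, A560. Bidirectional fit vs DMSO.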

[18] = read-out: Interleukin-1 alpha (IL1a), IL1A (gene 3552); experiment: BSK_KF3CT_IL1a: BioMAP Diversity Plus: KF3CT Assay for Interleukin-1 alpha (IL1a) Biomarker Activity (AID 2283070); conditions: primary human keratinocytes with fibroblasts; actives raise or lower the signal
Method in brief: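 Chemicals were dosed onto co-cultured human keratinocytes and foreskin fibroblasts, IL-1a was quantified by ELISA at 24 h, and activity was fitted in both directions relative to DMSO controls.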

[19] = read-out: TIMP metallopeptidase inhibitor 2 (TIMP2), TIMP2 (gene 7077); experiment: BSK_KF3CT_TIMP2: BioMAP Diversity Plus: KF3CT Assay for TIMP metallopeptidase inhibitor 2 (TIMP2) Biomarker Activity (AID 2283071); conditions: primary human keratinocytes with fibroblasts; actives raise or lower the signal
Method in brief: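 Keratinocyte–fibroblast co-culture, 24 h exposure; TIMP-2 ELISA, DMSO-normalised bidirectional fit. Parallel SRB (0.1%, TCA-fixed, 560 nm) total-protein staining gauges cytotoxicity.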

[20] = read-out: Transforming growth factor beta 1 (TGFb1), TGFB1 (gene 7040); experiment: BSK_KF3CT_TGFb1: BioMAP Diversity Plus: KF3CT Assay for Transforming growth factor beta 1 (TGFb1) Biomarker Activity (AID 2283072); conditions: primary human keratinocytes with fibroblasts; actives raise or lower the signal
Method in brief: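 Signal changes in either direction, relative to DMSO, define activity here. TGF-b1 is read by ELISA from a human keratinocyte-fibroblast co-culture 24 h post-dose.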

Measured: AC50

Oc1ccc(Cc2ccccc2O)cc1
inactive: [1] | [2] | [3] | [4] | [5] | [6] | [7] | [8] | [9] | [10] | [11] | [12] | [13] | [14] | [15] | [16] | [17] | [18] | [19]
active: [3] 3.97 µM | [7] 33.6 µM

O=S(=O)(O)C(F)(F)C(F)(F)C(F)(F)C(F)(F)C(F)(F)C(F)(F)C(F)(F)C(F)(F)C(F)(F)C(F)(F)F
inactive: [1] | [2] | [4] | [5] | [6] | [8] | [10] | [11] | [12] | [13] | [14] | [18] | [19]
active: [3] 3.55 µM and 2.65 µM | [7] 1.46 µM and 1.89 µM | [9] 8.49 µM and 8.79 µM | [10] 11.5 µM | [13] 0.201 µM | [15] 6.49 µM and 3.75 µM

O=C1OC2(c3ccccc31)c1cc(I)c(O)c(I)c1Oc1c2cc(I)c(O)c1I
inactive: [2] | [3] | [6] | [9] | [17]
active: [1] 16 µM | [4] 3.75 µM | [5] 1.88 µM | [7] 15.2 µM | [8] 4.57 µM | [10] 6.04 µM | [11] 18.6 µM | [12] 7.71 µM | [13] 12 µM | [14] 5.52 µM | [15] 17.4 µM | [18] 4.82 µM | [19] 2.44 µM | [20] 3.45 µM
